Here are results for one compound from PubChem BioAssay AID753 (Emory University Molecular Libraries Screening Center, 2007).

The other results are listed elsewhere or left out. Records with an inconclusive call do not appear. A number with no mark means an inactive call.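 The calls were made as follows: active = percent of control activity at or below 60%; inconclusive = HPLC trace unusable from injection failure or solvent front hiding peaks; inactive = the rest, plus ubiquitin peak ratio over a set limit.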

The target of the test is Ubiquitin carboxyl-terminal hydrolase BAP1 (Homo sapiens) (UniProt Q92560). Description: BAP1 ubiquitin ester hydrolysis inhibition – biochemical, Ub-ethyl ester substrate, HPLC readout, orthogonal assay, confirmation (AID 753). As to conditions: purified BAP1, Ub-ethyl ester hydrolysis, at 20 µM, active compounds read low.
Chain of Ubiquitin carboxyl-terminal hydrolase BAP1 (Homo sapiens) (Q92560 whole entry, looked up): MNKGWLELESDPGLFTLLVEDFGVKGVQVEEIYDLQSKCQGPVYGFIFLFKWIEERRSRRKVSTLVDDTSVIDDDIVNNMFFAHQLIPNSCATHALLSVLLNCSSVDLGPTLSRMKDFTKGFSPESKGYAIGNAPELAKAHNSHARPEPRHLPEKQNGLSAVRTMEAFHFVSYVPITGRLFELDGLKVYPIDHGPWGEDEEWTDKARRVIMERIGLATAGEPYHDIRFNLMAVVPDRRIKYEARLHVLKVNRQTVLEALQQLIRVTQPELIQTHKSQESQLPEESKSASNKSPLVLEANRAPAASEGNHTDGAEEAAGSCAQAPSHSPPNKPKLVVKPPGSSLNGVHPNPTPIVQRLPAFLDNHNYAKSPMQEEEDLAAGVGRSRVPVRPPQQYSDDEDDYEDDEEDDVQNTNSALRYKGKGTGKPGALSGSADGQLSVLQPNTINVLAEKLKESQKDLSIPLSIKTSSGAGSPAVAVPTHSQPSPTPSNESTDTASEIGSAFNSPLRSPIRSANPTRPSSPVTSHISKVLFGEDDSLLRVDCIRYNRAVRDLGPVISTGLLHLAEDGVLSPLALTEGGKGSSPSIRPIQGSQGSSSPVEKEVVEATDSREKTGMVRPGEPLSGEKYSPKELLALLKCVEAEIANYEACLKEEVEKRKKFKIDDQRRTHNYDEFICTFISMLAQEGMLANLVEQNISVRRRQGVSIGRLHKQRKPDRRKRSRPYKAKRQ

As for `CCCCCn1c(=O)c(C(=O)NCc2ccccn2)c(O)c2ccccc21`, the % of control activity is 112%.
